{
  "source": "ChEMBL document CHEMBL3988442",
  "about": "“University of Dundee, Small-Polar-MMV Screening Library” (2021)",
  "note": "Out of some 53,000 compounds screened, about 900 (1.7%) showed an effect of 50% or more. Only a selection was taken, and strong results are over-represented in it overall.",
  "data": [
    {"test_system": "Mycobacterium tuberculosis", "assay": "Cornell - Phenotypic assay to identify agents that inhibit growth of Mycobacterium tuberculosis", "type": "functional", "set-up": "scale not given: direction of the effect not stated beside the values", "conditions": "10 mM as filed; unlikely as a test dose", "units": {"Percent Effect": "%"}, "values": [
      {"smiles": "O=C(Cc1ccn[nH]1)N1CCc2cc(Br)sc2C1", "Percent Effect": 17.86},
      {"smiles": "CC(C)(C)Oc1ccncc1NCc1cscn1", "Percent Effect": 55.35},
      {"smiles": "CN(C)[C@@H]1CN(C(=O)c2cc3cccc(F)c3[nH]2)C[C@H]1O", "Percent Effect": 57.85},
      {"smiles": "CCc1nnc2n1CCN(C(=O)CN(C)C1CC1)C2", "Percent Effect": -12.51},
      {"smiles": "COc1ccc(-c2cnc(N)nc2C2CCCNC2)cc1.Cl", "note": "(configuration not stated)", "Percent Effect": 57.74},
      {"smiles": "CC(C)(C)n1ncc2c(=O)[nH]c(N3CC(O)C3)nc21", "Percent Effect": -9.536},
      {"smiles": "COc1ccc(CC(=O)NCCCc2nnc3nc(C)cc(C)n23)cc1", "Percent Effect": -52.99},
      {"smiles": "CCn1c(N)nc2cc(C(=O)N(C)Cc3cc(C(C)(C)C)n[nH]3)cnc21", "Percent Effect": 12.68},
      {"smiles": "Cc1nc(N)sc1C(=O)N1Cc2ccccc2OC2(CCOCC2)C1", "Percent Effect": -56.78},
      {"smiles": "Cc1cc(C)n(CC2CN(CC(=O)NC3(C#N)CCCC3)CCO2)n1", "note": "(configuration not stated)", "Percent Effect": -4.222},
      {"smiles": "COc1ccc(Cc2c(O)nc(SC)n(-c3ccccc3)c2=O)cc1", "Percent Effect": -12.72},
      {"smiles": "COC(=O)Cn1nc(-c2ccccc2F)ccc1=O", "Percent Effect": -14.4},
      {"smiles": "Cn1nc(Br)c2c(NCCNc3ncccn3)ncnc21", "Percent Effect": 7.21},
      {"smiles": "Cc1ccc(CN2CCN(CC3CC3)[C@@H]3CS(=O)(=O)C[C@@H]32)cc1C", "Percent Effect": 21.5},
      {"smiles": "COc1ccc(NC(=O)Cn2nc(C)c(C)cc2=O)cc1", "Percent Effect": -2.402},
      {"smiles": "CCOC(=O)C(C)NC(=O)CCSc1ccc(F)cc1", "note": "(configuration not stated)", "Percent Effect": 72.72},
      {"smiles": "CCC(C(=O)Nc1ccc2nc(C)oc2c1)N1CCCC1=O", "note": "(configuration not stated)", "Percent Effect": -18.53},
      {"smiles": "Cc1ccnc(C2CCN(C(=O)c3cnn(C)c3)CC2)n1", "Percent Effect": 19.18},
      {"smiles": "O=C(NC[C@@H]1CCCO1)c1cccnc1N1CCCC1c1ccccc1", "note": "(some centres not stated)", "Percent Effect": 4.902},
      {"smiles": "Cl.NC(Cc1nc(-c2ccccc2)no1)c1ccccc1", "note": "(configuration not stated)", "Percent Effect": 19.6},
      {"smiles": "COC1COC2(CCN(Cc3ccc4ccccc4n3)CC2)C1.O=C(O)C(F)(F)F.O=C(O)C(F)(F)F", "note": "(configuration not stated)", "Percent Effect": 14.78},
      {"smiles": "Cc1nnc(C2CCN(c3ccc(F)cc3)CC2)o1", "Percent Effect": 0.33},
      {"smiles": "COc1ccc2c(c1)OCC(Cc1ccc(N)nc1C)C2", "note": "(configuration not stated)", "Percent Effect": 38.23},
      {"smiles": "CCc1sc(-c2nnc(CNC(C)Cn3cc(C)cn3)o2)cc1C", "note": "(configuration not stated)", "Percent Effect": 15.55},
      {"smiles": "Cc1nn(C)c(N(C)C)c1CNC(C)COc1cccc(F)c1", "note": "(configuration not stated)", "Percent Effect": 24.93},
      {"smiles": "CC(C)NC(=O)[C@@H]1CN(C(=O)C2CC2)C[C@]12Cc1ccccc1C(=O)N2", "Percent Effect": 41.43},
      {"smiles": "CSCCC1c2nc[nH]c2CCN1Cc1ccccc1C#N", "note": "(configuration not stated)", "Percent Effect": 19.15},
      {"smiles": "CC[C@H]1N(C)CCC[C@]12CCC(=O)N2Cc1ccncc1.O=C(O)C(F)(F)F.O=C(O)C(F)(F)F", "Percent Effect": 4.525},
      {"smiles": "O=C1CC(c2ccccc2)C2(CCN(Cc3ccccn3)CC2)N1", "note": "(configuration not stated)", "Percent Effect": 1.787},
      {"smiles": "Cc1nn(C2CCS(=O)(=O)C2)c(O)c1CCc1ccccc1", "note": "(configuration not stated)", "Percent Effect": 6.158},
      {"smiles": "Fc1cccc(N2CCCC3(CN(Cc4nccs4)CCO3)C2)c1.O=C(O)C(F)(F)F.O=C(O)C(F)(F)F", "note": "(configuration not stated)", "Percent Effect": 39.92},
      {"smiles": "COc1ccc(CNC(=O)Nc2ccc(S(=O)(=O)C(F)F)cc2)cc1", "Percent Effect": 13.14},
      {"smiles": "COC1CCCN(C2CCN(c3cccc(-c4csc(C)n4)c3)CC2)C1", "note": "(configuration not stated)", "Percent Effect": -0.3551},
      {"smiles": "CC(C)NC(=O)N1CCC[C@H]1C(=O)NCCCc1cccc(F)c1", "Percent Effect": -6.686},
      {"smiles": "Cn1cc(-c2cnc(N3CCCC3)nc2)cc1C(=O)O", "Percent Effect": 95.84},
      {"smiles": "CC(C)(C)n1nnnc1CN(Cc1ccccc1)Cc1ccccc1Cl", "Percent Effect": 7.141},
      {"smiles": "COc1cccc(Nc2nc(N3CCCC3)nc3c2CNCC3)c1.Cl", "Percent Effect": 17.23},
      {"smiles": "Cc1noc(CCCC(=O)Nc2ncccc2Br)n1", "Percent Effect": -30.93},
      {"smiles": "COC[C@@H]1CCC[C@]12CN(CCc1ccccc1)CCO2.O=C(O)C(F)(F)F", "Percent Effect": -4.553},
      {"smiles": "Cc1ccccc1OCC1CCCN(c2cc(N)nc(N)n2)C1", "note": "(configuration not stated)", "Percent Effect": 79.75},
      {"smiles": "Cc1nn(C)c2nc(N(C)CCN(C)C3CCCC3)sc12", "Percent Effect": 37.55},
      {"smiles": "Cc1cc(NCc2cccc(C#N)c2)ccc1Br", "Percent Effect": 50.78},
      {"smiles": "CN(Cc1cccc(F)c1)C(=O)CN1CCCC1CCc1ccccc1", "note": "(configuration not stated)", "Percent Effect": 61.93},
      {"smiles": "COCc1nc(CNc2cccc(-c3ncon3)c2)cs1", "Percent Effect": -0.7134},
      {"smiles": "Cc1cccc(NC2CCN(C(=O)Nc3cn[nH]c3)CC2)n1", "Percent Effect": 5.834},
      {"smiles": "Cc1cc(NCCSc2nccn2C)n2nc(C)c(C)c2n1", "Percent Effect": 27.83},
      {"smiles": "COc1ccc(N(C(=O)c2cnc(C)cn2)C(C)C)cc1F", "Percent Effect": -10.07},
      {"smiles": "CN(C)c1ncc(-c2cc(C(=O)O)n(CC3CC3)c2)cn1", "Percent Effect": 80.35},
      {"smiles": "O=C(NC1CCCN(c2ccccn2)C1)C1(c2ccccc2F)CC1", "note": "(configuration not stated)", "Percent Effect": -27.34},
      {"smiles": "CCOc1ccc(Br)cc1-c1cc(N)[nH]n1.Cl", "Percent Effect": -17.72},
      {"smiles": "CCS(=O)(=O)Nc1cnn(Cc2cccc(F)c2)c1", "Percent Effect": 14.06},
      {"smiles": "CN(Cc1ccc(-n2cccn2)cc1)C(=O)CCC(F)(F)F", "Percent Effect": -2.335}
    ]}
  ]
}
